Among the data in PubChem BioAssay AID624348 (National Center for Advancing Translational Sciences (NCATS), 2012) are outcome values, retold here.

Structures are written as SMILES. Calls of active or inactive are those of the source.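 The calls were made as follows: active = concentration cutting cell viability by half at or below 20 µM after three days; inconclusive = half-viability concentration between 20 and 30 µM; inactive = half-viability concentration of 30 µM or more.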

This assay can be described thus: qHTS for Inducers of the Endoplasmic Reticulum Stress Response (ERSR) in Human Glioma: Hit Validation in Cytotoxic Counterscreen. The following applies: U87-MG glioma viability, CellTiter-Glo ATP luminescence, 72 h. The source says: Primary protein unfolding takes place for many diseases, including diabetes and hypoxia, , and triggers a reaction in the cells called ER stress response (ERSR). ). ERSR is designed as a repair mechanism, but ultimately leads to cell death via apoptosis if conditions triggering protein unfolding persist (1). The molecular clue to ERSR activation is the enhancement of the expression of key molecular chaperones, including the glucose regulated protein (GRP) 78. GRP78 is the main sensor for protein folding and the main actuator of the ERSR. In a collaboration between the Southern Research Institute and the NIH Chemical Genomics Center, a cell based screen was developed that reliably uses GRP78 as a sensor to identify small molecules as inducers of ERSR. In resting conditions, GRP78 binds proteins and acts as a natural repressor. Once unfolded proteins are present in the ER, GRP78 releases some of the repressors and binds to the unfolded proteins. The release of the repressors executes the ERSR program. Using a human glioma cell line in a miniaturized, luminescent format, a high-throughput screen was developed to identify actuators of the ERSR. This assay validates the hits identified in the primary screen in this cytotoxic counterscreen. Activity is undesirable in this assay. NIH Chemical Genomics Center [NCGC] NIH Molecular Libraries Probe Centers Network [MLPCN] MLPCN Grant: DA031669 Assay Submitter (PI): Maurizio Grimaldi, Southern Research Institute (1) Soboloff, J. and S. A. Berger (2002). "Sustained ER Ca2+ depletion suppresses protein synthesis and induces activation-enhanced cell death in mast cells." J Biol Chem 277(16): 13812-20.
Wild type U87-MG are dispensed at density 1000 cells/well into Greiner white solid bottom 1536-well assay plates. […] The plates are incubated at room temperature for 10 minutes and read in a ViewLux high-throughput CCD imager (PerkinElmer), wherein end-point measurements of luminescence through the quantitation of the ATP content, an indicator of metabolically active cells, are acquired.
`CC(C)Cc1nn2c(=O)cc(COC(=O)CNC(=O)c3ccc(C(C)(C)C)cc3)nc2s1`: the call was inactive. On to `CC(=O)N1CCOc2cc(S(=O)(=O)Nc3c(C)cccc3C(C)C)c(Cl)cc21`, for which the molecule was classed as inactive. With `Cc1ccc(-c2cc(NC(=O)C(C)Oc3ccc(C)c(C)c3)on2)cc1` (stereo not drawn), the molecule was classed as inactive.
